The whole screen tested about 16,000 compounds, of which about 5,800 (36%) were called active. Inconclusive results (about 23%) are left out. Some of the results follow. A number with no mark means an inactive call. Calls come from the whole dose curve; as a rule, active = well fitted curve in the direction sought with a large enough effect; inconclusive = small, poorly fitted or top-dose-only effect, or effect the other way; inactive = no such curve, though single readings can be large or run the other way.
The compounds below were run against Cytochrome P450 2C19 (Homo sapiens) (UniProt P33261) (assay: Cytochrome panel assay with activity outcomes). Details: recombinant CYP, pro-luciferin dealkylation, luminescence, p450-cyp2c19; series mostly up to 57.1 µM.
Cytochrome P450 2C19 (Homo sapiens), sequence (P33261 whole entry, looked up): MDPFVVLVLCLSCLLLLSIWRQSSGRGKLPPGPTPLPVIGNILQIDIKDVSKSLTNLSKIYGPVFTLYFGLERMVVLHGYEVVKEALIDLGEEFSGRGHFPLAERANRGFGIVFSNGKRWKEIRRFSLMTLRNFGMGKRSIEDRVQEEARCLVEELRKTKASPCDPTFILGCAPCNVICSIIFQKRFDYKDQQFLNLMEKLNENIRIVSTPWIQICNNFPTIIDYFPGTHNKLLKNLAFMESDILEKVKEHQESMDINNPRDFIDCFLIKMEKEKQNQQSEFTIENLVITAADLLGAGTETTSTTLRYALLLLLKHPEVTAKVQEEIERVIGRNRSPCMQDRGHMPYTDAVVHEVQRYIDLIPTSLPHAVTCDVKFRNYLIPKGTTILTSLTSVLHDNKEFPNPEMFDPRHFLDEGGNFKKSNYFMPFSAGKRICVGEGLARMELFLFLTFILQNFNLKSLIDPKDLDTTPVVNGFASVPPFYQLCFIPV
% is set by controls: 0 for no effect and ±100 for the full control effect.

SMILES	AC50	activity, negative = inhibition
NCCc1nc(-c2nc(C(=O)O)cs2)cs1		-18.8% [at 11.4 µM]
COc1ccc(Oc2ncc3nc(-c4cn(C)c5ccccc45)c(=O)n(C)c3n2)cc1	inactive	
CNCCNS(=O)(=O)c1cccc2cnccc12	inactive	
Cc1cc(Cl)ccc1OCC(=O)NCc1ccncc1	1.26 µM (active)	
CCn1c(C)c(C)c2cc(C(=O)Nc3cccc(Cl)c3)ccc21	7.08 µM (active)	
Cc1cc(Br)cc(C)c1OCCCCN(C)C	inactive	
c1ccc2c(N3CCNCC3)nc(-c3ccc4c(c3)OCO4)nc2c1	inactive	
CCCN=C(N)NCCC[C@H](N)C(=O)O	2 µM (active)	
CCOC(=O)Nc1ccc(C(=O)NCC2CCCO2)cc1 (centres undefined)	inactive	
O=CN[C@@H](Cc1cnc[nH]1)C(=O)O		6.59% [at 11.4 µM]
CCCN(C(=S)Nc1ccccc1)C1CCS(=O)(=O)C1 (centres undefined)	inactive	
CCS(=O)(=O)N1CCC[C@H]2CN3CCc4cc(OC)ccc4[C@@H]3C[C@@H]21	inactive	
Cc1cnc(CNc2ncnc3ccc(-c4cccc(C#N)c4)cc23)cn1	inactive	
CC(C)=CCC/C(C)=C/CO/N=C1/C[C@@H](O)[C@@H](O)[C@@H]2[C@H]3C(=O)N(c4ccc(F)cc4F)C(=O)[C@@H]3CC[C@@H]12		-9.14% [at 11.4 µM]
c1nc(NC2CCNCC2)c2cc(-c3ccoc3)ccc2n1	inactive	
N[C@@]1(C(=O)O)CN[C@H](C(=O)O)C1	inactive	
CCOC(=O)N1CCN(C(=O)C(CC)n2nc(C)c3sc4ccccc4c3c2=O)CC1 (centres undefined)	20 µM (active)	
CCCc1c(-c2ccc(O)cc2)nn(-c2ccc(O)cc2)c1-c1ccc(O)cc1	inactive	
CCCCCC(=O)O[C@H](CC(=O)O)C[N+](C)(C)C	inactive	
O=c1oc(-c2ccco2)nc2c1cnn2-c1ccccc1	7.08 µM (active)	
O=C(Nc1cccc(C(F)(F)F)c1)c1ccc(Cn2cc(Br)cn2)o1	2.24 µM (active)	
NS(=O)(=O)c1cc(Br)c(N=Nc2ccc(O)c3ncccc23)c(Br)c1		-10.5% [at 11.4 µM]

SMILES	AC50	activity, negative = inhibition
COc1ccc(-n2ccnc2SCC(=O)Nc2ccccc2)cc1	4.47 µM (active)	
C[n+]1cc(-c2ccccc2)n2c1CCCCC2	inactive	
CNCC[C@H](Oc1ccccc1OC)c1ccccc1	inactive	
CCOC(=O)c1c(C)c(C(=O)N2CCCCCC2)c(C)n1C	7.08 µM (active)	
CCOC(=O)c1c(CC(C)C)csc1NC=O	14.1 µM (active)	
O=S(=O)(NCc1cc(-c2ccc(Cl)cc2)no1)c1ccc(Cl)cc1	1.58 µM (active)	
N#CCCn1c(=O)c(CCc2ccccc2)nc2cnc(Oc3ccccc3)nc21	31.6 µM (active)	
COc1ccc2nccc(SCC(=O)O)c2c1		-14.8% [at 11.4 µM]
Cc1nn(Cc2ccccc2Cl)c(C)c1NC(=O)CCCn1nc(C)c([N+](=O)[O-])c1C	inactive	
O=c1[nH]c2cc(Br)cnc2nc1/C=C(\O)c1ccc(F)cc1	inactive	
O=C(c1cnc(-c2ccccc2)s1)c1ccc(Cl)cc1Cl	2.24 µM (active)	
CN1CCN(c2ncc3nc(-c4cc(F)cc(F)c4)c(=O)n(CCc4ccccc4)c3n2)CC1	inactive	
C=CCSc1nc(C)cc(/C=C\c2ccccc2)c1C#N	5.62 µM (active)	
CSc1nc(C)c(CCOC(=O)c2cccc(C)c2)c(=O)[nH]1	3.16 µM (active)	
CCOCCCn1cnc2c([nH]c3cc(OC)ccc32)c1=O	1.41 µM (active)	
O=C(c1ccccc1)c1ccc2nc(-c3ccc(NC(=O)c4ccccc4Br)cc3)[nH]c2c1	5.62 µM (active)	
Cc1ccc(OCCCC(=O)N2CCOCC2)cc1	1.41 µM (active)	
Cn1cc(C(=O)c2ccc(Cl)cc2Cl)cc1C(=O)O	inactive	
Cc1ccc(S(=O)(=O)NCCSc2nnnn2C)cc1	5.01 µM (active)	
FC(F)(F)c1ccccc1-c1ccc2ncnc(N3CCOCC3)c2c1	0.631 µM (active)	
COc1ccc(NC(=O)CCNS(=O)(=O)c2ccc3c(c2)c(=O)n(C)c(=O)n3C)cc1	inactive	
FC(F)(F)c1ccccc1-c1cncnc1NCc1cccs1	20 µM (active)	

SMILES	AC50	activity, negative = inhibition
O=C(N/N=C/c1c[nH]c2ccc(Br)cc12)c1ccn(Cc2ccc(Cl)cc2)n1	3.55 µM (active)	
Cc1ccc(-n2c(SCc3ccc([N+](=O)[O-])cc3)nc3ccccc3c2=O)cc1	inactive	
Cc1ccc(S(=O)(=O)NC(=O)Nc2ncn[nH]2)cc1		37.1% [at 11.4 µM]
Cn1c(CN2CCCCC2)nc2cc(NC(=O)c3ccc(Cl)cc3)ccc21	28.2 µM (active)	
COc1ccc(C(=O)N2CCC3(CC2)CCN(C(c2ccccc2)c2ccccc2)CC3)cc1	inactive	
COC(=O)[C@H](CCSC)NC(=O)C/C=C\[C@@H](C)CO		35.2% [at 11.4 µM]
Cc1ccc(NNS(=O)(=O)c2ccc(C)cc2)cc1	7.08 µM (active)	
CC(C)COP(=O)(c1ccc(N(C)C)cc1)C(O)c1ccccc1F (centres undefined)	5.62 µM (active)	
CC(C)C(=O)Nc1ccc(Sc2ccc(F)cc2)cc1	7.94 µM (active)	
COc1ccccc1CNc1ncnc2ccc(-c3ccccc3C#N)cc12	7.94 µM (active)	
Nc1nc(SCC(=O)O)[nH]c(=O)c1N		25.5% [at 11.4 µM]
COc1cccc(Nc2ncc3nc(-c4cccs4)c(=O)n(Cc4cccs4)c3n2)c1	inactive	
CN(C)C(=O)c1ccc(-c2nc(NCc3cccnc3)c3ccccc3n2)cc1	inactive	
O=C(COC(=O)c1cccc(S(=O)(=O)N2CCN(c3ccccc3)CC2)c1)NCc1ccco1	0.708 µM (active)	
Cc1cnc(CNc2ncncc2-c2ccccc2CN(C)C)cn1	inactive	
NC(=O)C1(N2CCCCC2)CCN(C(=S)Nc2ccc(Cl)cc2)CC1	3.16 µM (active)	
COc1cccc(Nc2ncc3nc(-c4ccccc4)c(=O)n(Cc4cccs4)c3n2)c1	inactive	
Cc1ccc(NC(=O)CN2CCC(NC(=O)Cc3ccccc3)CC2)cc1C	0.0178 µM (active)	
C[N+]1(C)CCO[C@](O)(c2ccccc2)C1		42.8% [at 11.4 µM]
Cc1n[nH]c(C)c1S(=O)(=O)N1CCOCC1	inactive	
